Experimental data reported in ChEMBL document CHEMBL4513216, “Probing the Open Global Health Chemical Diversity Library for Multistage-Active Starting Points for Next-Generation Antimalarials” (ACS Infect Dis, 2020).
Among all 65,000 compounds or so, about 2,100 (3.2%) showed an effect of 50% or more. The median lay at about -52%. This is one part of a sample in which strong results are shown more often than they occur.

System: Plasmodium falciparum
Assay: Screen against P. falciparum Asexual Blood Stage (ABS), at 5uM
Type: functional, Dd2
Conditions: tested at 5 uM

Row | Structure (SMILES) | INHIBITION [%]
1 | COc1ccc(Oc2cccc(C#N)n2)cc1CN1CCCC1 | -20.2
2 | COCCn1cc2c(n1)C(CNCc1ccc(F)cc1)OCC2 (stereo not drawn) | -11.4
3 | CCOc1ccc(C(=O)CCC(=O)N(C)Cc2nc(C)c[nH]2)cc1C | -27.6
4 | CCC(CO)N(CC=C(C)C)Cc1ccsc1 (stereo not drawn) | 23.4
5 | N[C@@H]1CCCN(C(=O)Cc2c[nH]c3ccccc23)[C@H]1c1ccccc1F | 65.8
6 | CCc1nnc(Nc2cccc(C3CCN(CC4CC4)CC3)n2)s1 | 3.36
7 | Cc1noc(Cl)c1CCC(=O)N1CCN(c2ncccn2)CC1 | -34.8
8 | CC(NCc1cccnc1)c1ccc(OCC(=O)NC2CC2)cc1 (stereo not drawn) | -107
9 | CCO[C@H]1C[C@@H](O)C12CCN(C(=O)CC(F)(F)F)CC2 | -105
10 | COCC1CC2(CCN(C(=O)c3ccco3)CC2)CN1C(C)C (stereo not drawn) | 24.5
11 | O=C(CC1CC1)NCc1cn2c(n1)CN(Cc1cccc(F)c1)CC2 | -52
12 | Cc1ccc(S(=O)(=O)N2CCC(N3CCCCC3)CC2)cc1C | 65.9
13 | Cc1nc(C)n(CC2CCCN2Cc2nc(-c3cccs3)no2)n1 (stereo not drawn) | 23.3
14 | Cc1nc(CN2CCCC(N(C)CC3CCCC3)C2)no1 (stereo not drawn) | -42.4
15 | c1ccc(C2=NOC3(CCN(Cc4c[nH]c5ccccc45)CC3)C2)cc1 | 36.1
16 | CN(C)CC(Nc1nc(N)nc2c1CCNCC2)c1ccccc1 (stereo not drawn) | -104
17 | CN(Cc1cccc(CCN)c1)Cc1cccc2ncccc12 | 60.4
18 | CCn1ncc2c1CCCC2NCc1cccc2c1OCCCO2 (stereo not drawn) | -15.3
19 | COc1ccsc1C(=O)NC1CCN(c2cccc(F)c2)CC1 | 27.7
20 | COc1c(CNCc2ccnc(N3CCCC3)c2)c(C)nn1C | -64.4
21 | Cc1cc(C)n(C2CN(CC(=O)N(C)Cc3cnn(C)c3)C2)n1 | -98.1
22 | NCC1CN(c2nc(-c3cccnc3)nc3c2CCNCC3)CCO1 (stereo not drawn) | -84.9

Row | Structure (SMILES) | INHIBITION [%]
23 | CN1CCC2(COCCN(Cc3ccc4c(c3)OCO4)C2)C1 (stereo not drawn) | -102
24 | COCCN1C[C@H]2[C@@H](C1)N(Cc1ccc(C)o1)CC[C@H]2OC | -41.6
25 | c1ncc(Nc2nccc(C3CCCCN3CC3CCCCC3)n2)cn1 (stereo not drawn) | 52
26 | Cc1cnn(C2CN(Cc3nnc(-c4ccccc4Cl)o3)C2)c1 | 11.9
27 | Cc1cc(CNC(=O)c2cnoc2C)c(C)o1 | -78
28 | Cc1ccc(N2CCCC(NCc3nc(C)c(C)o3)C2)nn1 (stereo not drawn) | -26.7
29 | O[C@H]1CCCC[C@@H]1N1CCN(CCCc2ccc3c(c2)OCO3)CC1 | 28.7
30 | O=C1CCC2(CCC(NCc3ccsc3)CC2)N1Cc1ccccc1 (stereo not drawn) | 65.3
31 | Cc1nc(COC[C@H]2CCC[C@@]23CN(C(C)C)CCO3)cs1 | 51.9
32 | CS(=O)(=O)c1ccc(CN2CCCCC2c2cccc(F)c2)cc1 (stereo not drawn) | -36.8
33 | O=C(NC1CC1)[C@@H]1CCO[C@@H]2CCN(Cc3ccsc3)C[C@H]21 | -48.8
34 | O=C(NCCc1ccn(-c2ccccc2)n1)N1CCCC(CO)C1 (stereo not drawn) | -78.9
35 | CN(C)CCN1CCCC12CCCN(Cc1ccoc1)C2 (stereo not drawn) | 68.1
36 | COCCS(=O)(=O)Nc1ccc(-n2cncn2)c(F)c1 | 68.3
37 | Cc1noc(C)c1C(=O)N1Cc2ncn(C)c2C(COCC2CC2)C1 (stereo not drawn) | -98.5
38 | CCOc1ccc(CN(CCC#N)CCN2CCOCC2)cc1OC | -99
39 | Cc1nn(C)c(N2CCOCC2)c1CNCc1ccc(Cl)s1 | 53
40 | Cn1ccc2c(cnc3nc(-c4ccncc4)nn32)c1=O | -169
41 | COCC(Nc1ncnc2c1CCNCC2)c1ccccn1 (stereo not drawn) | -66.2
42 | FC(F)(F)c1nc(NC2CCCCC2)c2ccccc2n1 | -10.5
43 | Cc1nc(C)c(C)c(N2CCC(NCCOc3ccccc3)CC2)n1 | 63.1
44 | CNc1nc(C(=O)N2CCN(c3ccc(Cl)c(Cl)c3)CC2)cs1 | -3.09

Row | Structure (SMILES) | INHIBITION [%]
45 | Nc1ccnc(-c2cc(NC3CCNCC3)nc3[nH]ccc23)c1 | -29.8
46 | COc1ccc(OC)c(C2CCN(C3CCOCC3)C2)c1 (stereo not drawn) | -74.2
47 | CC(NCC(=O)NCC(=O)Nc1ccc(F)cc1)c1cccs1 (stereo not drawn) | -69.5
48 | COCCn1c(-c2cccc(OC)c2)cnc1NC(=O)NCCC(C)C | -63.4
49 | OC[C@H]1CN(Cc2c(Cl)cccc2Cl)C[C@H]1CN1CCCCC1 | 50.8
50 | COc1ccccc1C1(CNc2ccc(C(=O)N(C)C)cn2)CC1 | -70.8
51 | Cn1ccnc1C(=O)N1CCC2(CCN2c2ncccn2)C1 (stereo not drawn) | -49.3
52 | O=C(N[C@@H]1CCNC[C@H]1O)c1ccccc1OC(F)(F)C(F)F | -173
53 | CC(=O)N1CCC2(CC1)CN(C(=O)c1cccnc1)c1ccc(F)cc12 | -31.7
54 | CCC(CC)C(=O)NCCC(=O)N1CCN(c2ccccn2)CC1 | -123
55 | Cc1ccccc1CN(C)CC(O)COCc1ccccc1Cl (stereo not drawn) | 68.9
56 | COc1cccc(CNCCc2cc(F)cc3c2OCOC3)c1OC | 56.8
57 | Cc1ccc(N(CCC#N)C(=O)CN2CCCC2c2ccsc2)cc1 (stereo not drawn) | 46.2
58 | CO[C@H]1CN(C)S(=O)(=O)[C@@]12CCN(Cc1ccccc1)C2 | -53.8
59 | Cc1cc(NC(=O)CN2CCCC2c2noc(C)n2)n(C(C)(C)C)n1 (stereo not drawn) | -108
60 | Cc1ccc(N2CCC3(CN(Cc4ccncc4)CCC3(F)F)C2)nn1 (stereo not drawn) | -5.89
61 | Cn1ccnc1NC[C@@H]1CCC[C@@H]2CN(CC3CC3)C[C@@H]21 | -46.7
62 | Cc1c(CN2CCCC2(C)C(=O)N2CCOCC2)cnn1C (stereo not drawn) | -23.9
63 | Cc1nc(Nc2cnccn2)cc(C2CN(C(C)C)C2)n1 | -131
64 | COc1cc(OC)cc(-c2cccc3c2OC(CN)C3)c1 (stereo not drawn) | 68.3
65 | CC(C)[C@@H](N)C(=O)NCc1cccnc1N1CCc2ccccc2C1 | 29
66 | CNc1cc2c(nn1)CCN(C(=O)c1ccc3c(c1)OCO3)C2 | -135

Row | Structure (SMILES) | INHIBITION [%]
67 | CN([C@@H]1CC[C@@H](N2CCOCC2)[C@@H]1O)S(=O)(=O)c1ccccc1 | -97.1
68 | O=C(NCCn1cccn1)c1ccn(-c2cccc(F)c2)n1 | -67.5
69 | Cc1cccc(CN2CCCC3(CCN(C4CCSCC4)C3)C2=O)c1 (stereo not drawn) | 6.83
70 | OC[C@H]1CN(Cc2c(Cl)cncc2Cl)C[C@H]1CN1CCCCCC1 | 12.6
71 | O=C(Cc1cccc(Cl)c1)N[C@@H]1CCNC[C@H]1O | -75.4
72 | O=C(c1cn[nH]c1)N1CCC2(CCCN(Cc3ccc(F)c(F)c3)C2)C1 (stereo not drawn) | -25.8
73 | Cc1csc(N2CCN(C(=O)NCCNc3ncccn3)CC2)n1 | -162
74 | CCn1cc(S(=O)(=O)N2CCCCCC2c2cc(C)on2)cn1 (stereo not drawn) | 16.1
75 | O=C(NCC1CC1)[C@@H]1CCO[C@@H]2CCN(Cc3ccsc3)C[C@H]21 | 50.9
76 | CCc1ccc2nc(C)cc(C(=O)NC[C@@H]3CCNC[C@H]3O)c2c1 | -49.3
77 | O=C([C@H]1CCCO1)N1CCCC2(COCCN(c3ccccc3)C2)C1 (stereo partly drawn) | 25.2
78 | CCN(c1ccc(C(=O)NCc2cc[nH]n2)cc1)C(C)C | 60.1
79 | CC(C)(C)c1nc(CNc2ccccc2SCCC(N)=O)cs1 | -98.5
80 | Cc1noc(C(C)C)c1C(=O)NCC1CCN(c2ccccc2)C1 (stereo not drawn) | 35.6
81 | CN(C)c1ccc(NC(=O)NCC2CCOC2)cn1 (stereo not drawn) | 33.3
82 | CC(C)c1nnc2n1CCN(C(=O)c1cc(Cl)c[nH]1)C2 | 5.02
83 | CC1Cc2cc(-c3cncn3CC(=O)NC(C)(C)C)ccc2N1C (stereo not drawn) | 54.2
84 | O=C(C1CCOC1)N1CCC2(CCN(Cc3nccs3)CC2)CC1 (stereo not drawn) | -146
85 | Cc1cc(C)n(CC2CCCN2C(=O)c2c(C)noc2C)n1 (stereo not drawn) | -97.8
86 | CCn1ccnc1C1CCCN(c2nccc3ccccc23)C1 (stereo not drawn) | 30.8
87 | CN(CC(=O)Nc1cccnc1)C1CCCN(c2cccnn2)C1 (stereo not drawn) | 8.25
88 | CCC(CN1CCCC1)n1cncc1-c1cnn(Cc2ccccc2)c1 (stereo not drawn) | 44.8

Row | Structure (SMILES) | INHIBITION [%]
89 | CC(C)Oc1cc(N2C[C@H](C3CC3)[C@@H](N)C2)nc(N)n1 | -211
90 | O=C(C1CC1)N1CCCC1C1CCN(Cc2ccccc2)CC1 (stereo not drawn) | -40.8
91 | CC(C)(C(=O)NCC1CCN(Cc2ncc[nH]2)C1)c1ccccc1 (stereo not drawn) | -15.4
92 | COCC(=O)N1CCC2(CC1)CN(c1ccccn1)CCO2 | -89.8
93 | Cc1nc(CNC(=O)Nc2ccc3c(c2)CCCN3C)sc1C | 60.4
94 | O=C(NC1CCC1)[C@H]1C[C@H]2CN(CC3CC3)C[C@@H]1O2 | -98
95 | O=S(=O)(c1ccccc1)N1CCC2(CCCN2Cc2ccccc2Cl)C1 (stereo not drawn) | -129
96 | COc1cccc(OCCNCc2ccccc2)c1 | 34.7
97 | Cc1noc(C)c1C(=O)N1CCC(Nc2cccnn2)CC1 | -19.3
98 | C[C@@H](O)CNC(=O)c1nc(CC(=O)Nc2ccccc2)no1 | -40.2
99 | O=C(c1cccc(Cn2ccnc2)c1)N1CCCC(n2ccnc2)C1 (stereo not drawn) | -59.1
100 | Cc1occc1C(=O)N1C[C@@H]2CCCO[C@@H]2[C@H](NC(=O)CC2CC2)C1 | -27.2
101 | CSC1=Nc2c(cnn2-c2ccc(C)cc2)C2=NCCCN12 | 53.5
102 | CCN(CC)C(CNS(=O)(=O)NCc1ccccc1)c1ccco1 (stereo not drawn) | 67
103 | COc1cccc(-c2n[nH]cc2CNCC2CCS(=O)(=O)C2)c1 (stereo not drawn) | -48.5
104 | CCc1nnc2n1CCN(CC(=O)N1CCc3ccccc3C1)C2 | -13.9
105 | Cc1ccsc1C(Cc1ccccc1)NC(=O)CSCC(N)=O (stereo not drawn) | -9.21
106 | COc1ncccc1CN1C[C@@H]2COC[C@]2(COc2cccnc2)C1 | -33.8
107 | c1ccc(Cc2noc(CN3CCc4cncnc4C3)n2)cc1 | -48.8
108 | Fc1ccc(CC2CCN(Cc3cscn3)CC2)cc1 | 50.7
